Data as given in PubChem BioAssay AID1569 (National Center for Advancing Translational Sciences (NCATS), 2009).
Records with an inconclusive call do not appear. The source made the active and inactive calls. Calls come from the whole dose curve; as a rule, active = well fitted inhibition curve with a large enough effect; inconclusive = small, poorly fitted or top-dose-only effect, or effect the other way, or another doubt; inactive = no such curve, though single readings can be large or run the other way.

Assay: Confirmation Concentration-Response Assay for lipid storage modulators; note: nearly all actives have a fitted effect of over 80% in size
Conditions: Drosophila S3 cells, lipid droplet BODIPY/CellTracker ratio, 18-24 h; series mostly up to 46.1 µM; activity change, negative = inhibition: at the top concentration
Excerpt: NIH Molecular Libraries Probe Production Centers Network [MLPCN] NIH Chemical Genomics Center [NCGC] MLPCN Grant: 1 R03 MH085686-01 Assay Submitter (PI): Beller, Mathias; Max-Planck-Institut fur Biophysikalische Chemie NCGC Assay Overview: Storing lipids as a reservoir for energy or the anabolism of elementary metabolites is a common feature of probably all cells and is conserved from bacteria to humans. The universal cellular lipid storage organelle is the so-called lipid storage droplet (LD). Although ubiquitous, LDs share a simple structure composed of a hydrophobic core that harbors the storage lipids, which is shielded by a droplet-specific phospholipid monolayer to which proteins are attached. The current model of LD biogenesis involves an incorporation of the lipid core into the membrane leaflets of the endoplasmic reticulum (ER) followed by a subsequent budding-like maturation of a LD, which ultimately pinches off. Once released, LD volume can increase by localized lipogenesis or fusion of existing droplets. Storage lipids are re-mobilized enzymatically by lipase activity. Lipase regulation in the adipocyte is heavily studied and involves multiple components including catecholamine signaling, the LD-associated proteins Perilipin and comparative gene identification-58 (CGI-58) and at least two lipases named hormone sensitive lipase (HSL) and adipocyte triglyceride lipase (ATGL). LD regulation outside of the adipocyte is poorly understood and only few components are known. However, there is an urgent need to learn more about ectopic fat depots as mislocalized storage of lipids, for example in the liver or muscle, is an eminent health problem associated with insulin resistance or the metabolic syndrome. We developed a laser-scanning cytometer assay to enable 1,536-well screening and combined the results of the small molecules screen with an RNAi database based on lipid storage. Exo1 identified in the primary screen (AID 1519) and several analogs were measured in the lipid storage assay as 24-point concentration-response curves to confirm potency and SAR.
We dispensed 4 uL of cells at 1.25 x 10^6 cells/mL into LoBase Aurora COC 1,536-well plates (black walled, clear bottom) with a bottle-valve solenoid-based dispenser (Aurora) to obtain 5,000 cells/well. Triacsin C (Sigma-Aldrich T-4540), an inhibitor of long-chain fatty acyl CoA synthetase that blocks synthesis of triglycerides, was used as a positive control for lipid under-storage. A total of 23 nL of compound solution of different concentrations were transferred to the assay plates using a Kalypsys pin tool equipped with a 1,536-pin array containing 10-nL slotted pins (FP1S10, 0.457-mm diameter, 50.8 mm long; V&P Scientific). One microliter of oleic acid (400 uM) was added, and the plate was lidded with stainless steel rubber gasket lined lids containing pinholes. After 18-24 h incubation at 24 degree Celsius and 95% humidity, 4 uL of the dyes BODIPY 493/503 (Molecular Probes) and the Cell Tracker Red CMTPX dye (Molecular Probes) were added to the wells to stain lipid droplets and enumerate cell number, respectively. Fluorescence was detected by excitation of the fluorophores with a 488-nm laser on an Acumen Explorer (TTP Lab Tech). The total intensity in channel 1 (500-530 nm) reflected lipid droplet accumulation. Cells were detected using channel 3 (575- 640 nm) with 5-um width and 100-um depth filters. The ratio of the total intensity in PMT channel 1 over total intensity of channel 3 was also calculated. Percent activity was computed relative to an internal control (100% inhibited lipid droplet deposition due to the presence of 20 uM Triacsin C), which was added to 32 wells/plate.
Potency is the fitted concentration of half-maximal effect.

Structure (SMILES) | activity change, negative = inhibition | Potency
Cc1ccc(-c2noc(C3CCCN(C(=O)c4ccccc4Br)C3)n2)cc1 (stereo not given) | -18.5% [at 30.7 µM] (inactive) | 
CC1=C(C(=O)NC2CCCc3c2cnn3-c2cccc(C)c2C)OCCO1 (stereo not given) |  | 0.0137 µM (active)
COc1ccc(NC(=O)NC2(C(=O)N3CCOCC3)CCCCC2)cc1 | 25.8% (inactive) | 
COCCN(C(=O)c1ccccc1F)c1nnc(-c2ccc(OC)cc2)s1 |  | 25 µM (active)
COc1ccc(CCNC(=O)c2noc(C(C)C)c2[N+](=O)[O-])cc1OC | 14.7% (inactive) | 
CCOC(=O)c1c(C)[nH]c(C(=O)OCC(=O)NCCc2ccc(OCC)c(OCC)c2)c1C |  | 0.888 µM (active)
COc1ccccc1Nc1nnc(SCC(=O)Nc2nc(-c3ccc(F)cc3)cs2)s1 |  | 0.705 µM (active)
CCOc1ccc(CCNC(=O)CSCc2ccc(C)cc2)cc1OCC | -24% (inactive) | 
CC1CCCCN1c1ccc(N)cc1C(N)=O (stereo not given) | 29.7% (inactive) | 
COc1ccc(NC(=O)NC2(C(=O)N3CCN4CCCC4C3)CCCCC2)cc1 (stereo not given) | 10.5% (inactive) | 
Cn1nc(C(C)(C)C)cc1C(=O)NCc1ccc2c(c1)OCO2 |  | 2.5 µM (active)
CCOC(=O)C1CCN(C(=O)C2(NC(=O)NC3CCCCC3)CCCCC2)CC1 |  | 1.41 µM (active)
COc1ccc(CCNC(=O)CSc2nnc(-c3ccccc3)c3ccccc23)cc1OC |  | 4.45 µM (active)
CCOc1ccc(CCNC(=O)COC(=O)COc2cc(C)cc(C)c2)cc1OCC | 12.7% (inactive) | 
COc1ccc(CCNC(=O)CSc2nnc(CNc3ccc(Cl)cc3)o2)cc1OC | 0.667% (inactive) | 
COc1ccc(CCNC(=O)COc2ccc(-c3ccccc3)cc2)cc1OC | 10.7% (inactive) | 
CCOc1ccc(CCNC(=O)COC(=O)COc2ccc(Br)cc2)cc1OCC | 20% (inactive) | 
COc1ccc(/C=C(/NC(=O)c2cccs2)C(=O)Nc2ccc(C)cc2)cc1OC |  | 0.25 µM (active)
CCCCCCCCn1c(=O)c(C(=O)OC)c(N)c2ccccc21 |  | 7.91 µM (active)
COc1ccc(CC(=O)NCCc2ccc(OC)c(OC)c2)cc1 | 12.7% (inactive) | 

Structure (SMILES) | activity change, negative = inhibition | Potency
O=C(Nc1ccc(Cl)c(Cl)c1)Nc1ccc(Br)cc1F |  | 8.88 µM (active)
COc1ccc2c(c1)O[C@@H](c1cccc(C(F)(F)F)c1)[C@H](OC(=O)NCCc1ccc(OC)c(OC)c1)C2=O |  | 4.99 µM (active)
CCN(CC(=O)Nc1c(F)cccc1F)C(=O)CCCc1c[nH]c2ccccc12 |  | 0.628 µM (active)
CCOc1ccc(CCNC(=O)COC(=O)/C=C/c2ccccc2)cc1OCC |  | 3.53 µM (active)
O=C(NCC1(N2CCOCC2)CCCCC1)c1ccc(S(=O)(=O)Nc2ccccc2F)cc1 |  | 3.97 µM (active)
O=C(CCc1ccccn1)NC1CCCc2c1cnn2-c1ccc(F)cc1F (stereo not given) | -20.8% (inactive) | 
CCOC(=O)c1cc2c(ccn2-c2ccc(F)cc2)n1CC(=O)NC(C)(C)C |  | 1.41 µM (active)
COc1ccc(/C=C(\NC(=O)c2cccs2)C(=O)Nc2ccccc2C)cc1OC |  | 0.177 µM (active)
CCOc1ccc(CCNC(=O)COC(=O)c2cccc(S(=O)(=O)N3CCCCC3)c2)cc1OCC | -7.33% (inactive) | 
Cc1cccc(-n2ncc3c2CCCC3NC(=O)Cc2c(C)noc2C)c1C (stereo not given) |  | 14.1 µM (active)
O=C(Nc1ccc(S(=O)(=O)N2CCCC2)cc1)c1ccc(CN2CCc3ccccc3C2)cc1 |  | 14.1 µM (active)
Cc1ccc(C)c(S(=O)(=O)N2CCN(CC(=O)Nc3sccc3C#N)CC2)c1 |  | 9.96 µM (active)
COc1ccc(CCNC(=O)CSc2nc3[nH]ncc3c(=O)n2-c2ccc(Cl)cc2Cl)cc1OC | -19.3% (inactive) | 
COc1cccc(/C=C/C(=O)NCCc2ccc(OC)c(OC)c2)c1 |  | 1.77 µM (active)
CCN1CCN(Cc2ccc(NC(=O)c3ccc(C)c(NC(=O)c4c[nH]c5cc(C(F)(F)F)ccc5c4=O)c3)cc2C(F)(F)F)CC1 |  | 8.88 µM (active)
COc1ccc(CCNC(=O)COc2ccc(S(=O)(=O)NCC(C)C)cc2Cl)cc1OC | -18% (inactive) | 
COc1ccc(CCNC(=O)CCCOc2cccc(C)c2C)cc1OC | -9.33% (inactive) | 
CCOC(=O)C1CCN(C(=O)C2(NC(=O)Nc3ccccc3Cl)CCCCC2)CC1 |  | 0.628 µM (active)
COc1ccc(CCNC(=O)CSC2=NS(=O)(=O)c3ccccc3N2)cc1OC | 8% (inactive) | 
Cc1ccc(S(=O)(=O)N(C)C)cc1NC(=O)COC(=O)c1sc2cc(Cl)ccc2c1Cl |  | 14.1 µM (active)
